The record followed here is PubChem BioAssay AID585 (National Center for Advancing Translational Sciences (NCATS), 2007).

The structures appear in SMILES notation. The whole screen tested about 71,000 compounds, of which about 1,300 (1.8%) were called active. Shown is part of a subset that was picked to be rich in actives. Where a call stands in place of a potency, no number is given. Values without a mark were called inactive. Calls follow the shape of the full dose curve.
Potency is read from the fitted curve at half-maximal effect.

Beta-lactamase (Escherichia coli (strain K12)), sequence (P00811 whole entry, looked up): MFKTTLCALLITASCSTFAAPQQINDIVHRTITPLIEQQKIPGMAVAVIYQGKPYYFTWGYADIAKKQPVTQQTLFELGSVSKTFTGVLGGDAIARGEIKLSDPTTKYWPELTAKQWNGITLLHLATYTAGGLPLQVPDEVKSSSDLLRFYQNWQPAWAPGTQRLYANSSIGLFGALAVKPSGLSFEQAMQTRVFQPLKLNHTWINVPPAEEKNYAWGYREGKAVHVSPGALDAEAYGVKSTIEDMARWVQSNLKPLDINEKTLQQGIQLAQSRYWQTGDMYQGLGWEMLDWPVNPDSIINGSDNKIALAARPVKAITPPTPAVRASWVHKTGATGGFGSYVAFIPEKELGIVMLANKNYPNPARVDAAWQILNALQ

The assay addresses Beta-lactamase (Escherichia coli (strain K12)) (UniProt P00811). In words: Promiscuous and Specific Inhibitors of AmpC Beta-Lactamase (assay without detergent). The note with it: AmpC nitrocefin hydrolysis, absorbance 480 nm, no detergent; series mostly up to 28.7 µM. Here is the method: NIH Molecular Libraries Screening Centers Network [MLSCN]
NIH Chemical Genomics Center [NCGC]
PI Name: Shoichet, Brian K.
This aggregation profiling approach exploits the sensitivity of aggregate formation to detergent. Inhibition of b-lactamase is measured in the presence and absence of 0.01% Triton X-100. See Pubchem assay "Promiscuous and Specific Inhibitors of AmpC Beta-Lactamase (assay with detergent)" for related screen. Compounds that inhibit only in the absence of detergent are considered likely promiscuous aggregators.
A screen of 1,030 compounds was performed in Brian Shoichet's lab in 96-well format. AmpC activity was measured by following the absorbance at 480 nm. Nitrocefin is a chromogenic substrate: while nitrocefin is yellow (lmax 390 nm), the product of its hydrolysis is red (lmax 486 nm, 17,000 M-1). AmpC beta lactamase was provided by Brian Shoichet and Brian Feng, UCSF.
NCGC Assay Protocol Summary:
20 mM phosphate buffer, pH 7.0
Triton X-100: No Detergent screen: 0.0001%, Detergent screen: 0.01%.
Buffer in columns 3 and 4 as negative control (no enzyme).
5.3 nM AmpC in columns 1, 2, 5-48. Titration of UCSF compound 9 control (from 10 mM, then 1:2) pin-transferred to column 2. Column 1 is neutral (100% activity).
Six uL of reagents were dispensed to 1536-well Greiner black clear bottom plates. Compounds and controls (23 nL) were transferred via Kalypsys PinTool. The plates were incubated for 15 min at room temperature, and then 2 uL of 800 uM solution of nitrocefin was added to start the reaction. The plates were immediately transferred to and read every 20 seconds for 4 min on ViewLux (Perkin-Elmer) High-throughput CCD imager using 480 nm absorbance protocol. During dispense, reagent bottles were kept submerged into 4 deg C water bath.
Keywords: NIH Roadmap, MLSCN, MLI, MLSMR, qHTS, NCGC, AmpC Beta-Lactamase, Aggregation.
Consider `CCOC(=O)CSc1nc2c(sc(=S)n2CCc2ccccc2)c(=O)n1Cc1ccco1`, for which the Potency entry is “inactive”. Regarding `COC(=O)N1CCC2(CCCN(Cc3ccccc3OC)C2)CC1`, the Potency result is “inactive”. On the same count and under the same terms, to `COc1ccc(C2CC(c3ccc(Cl)cc3Cl)Nc3nc(N)nn32)cc1OC` (configuration not stated) belongs “inactive”. The same measure, in the same setting: to `COC(=O)[C@H](C)NC(=O)Nc1ccc(OC(F)(F)F)cc1` belongs “inactive”.

Consider `CCOc1ccccc1NC(=O)C1CCC(CNc2c(N3CCOCC3)c(=O)c2=O)CC1` (configuration not stated), for which the Potency is 3.98 µM [single pt active] (active). Take `CCOC(=O)CSC1=C(C#N)C(c2ccco2)C(C(=O)OCc2ccccc2)=C(C)N1` (configuration not stated): the Potency entry is “inactive”. Consider `Cc1ccc(C)c(N2CCN(C(=O)CCCCn3c(=O)[nH]c4ccccc4c3=O)CC2)c1`, for which the Potency result was “inactive”. On to `Cc1nc2ccc(S(=O)(=O)NCC(=O)O)cc2s1`, for which the Potency entry was “inactive”. The same measure, in the same setting: to `COc1ccc(C)cc1S(=O)(=O)NC1CCCCC1` belongs “inactive”; to `CCn1cc(C(=O)NC2CCCCCC2)c(=O)c2cc(S(=O)(=O)N3CCCCC3)ccc21`, 3.98 µM [single pt active] (active); to `CC(CNC(=O)c1ccc(Br)o1)NC(=O)c1ccc(Br)o1` (configuration not stated), “inactive”. Still for that read-out and setting: to `COc1ccc2oc(=O)c(C(=O)O)cc2c1` belongs “inactive”.

For `Cc1ccc(C2CC(c3cccc(Br)c3)n3nc(N)nc3N2)cc1` (configuration not stated), the Potency result is “inactive”.

`Nc1nc2n(n1)C(c1ccco1)CC(c1ccc(Cl)c(Cl)c1)N2` (configuration not stated): the Potency result is “inactive”.

`O=C(CSc1nc2cc3c(cc2c(=O)n1CCC1=CCCCC1)OCO3)NCc1ccco1`: the Potency is 12.6 µM (active). Same read-out and setting: the result for `COc1ccccc1N1CCN(c2nc3ccccc3n3nnnc23)CC1` reads “inactive”; that for `CCOC(=O)c1c(NC(=O)CCC(=O)NCc2ccco2)sc2c1CCCC2`, “inactive”. Same read-out and setting: to `O=C(CCCn1c(=O)[nH]c2cc(Cl)ccc2c1=O)NCCN1CCN(c2ccccc2)CC1` belongs “inactive”; to `CNC(=O)NCCN1CCCC1=O`, “inactive”; to `N#C/C(=C1\CCCN1)c1nc(-c2ccccc2)cs1`, “inactive”. Still for that read-out and setting: the result for `CCOc1ccccc1C1CC(c2ccccc2)Nc2nc(N)nn21` (configuration not stated) reads 3.98 µM [single pt active] (active); that for `CCOc1ccccc1NC(=O)C1CCN(S(=O)(=O)c2c(C)nn(C)c2C)CC1`, “inactive”. With `CC1(C)SC2c3ccccc3C(=O)N2[C@@H]1C(=O)NCc1ccco1` (some centres not stated), the Potency entry was “inactive”. Same read-out and setting: to `Cn1c(C(=O)NCCN2CCc3ccccc3C2)cc2c(=O)[nH]c3ccccc3c21` belongs “inactive”. Still for that read-out and setting: to `Cn1c(C(=O)N2CCC(C(N)=O)CC2)cc2c(=O)n(C)c3ccccc3c21` belongs “inactive”; to `Fc1ccc2nc(Nc3nc4c(s3)CCCC4)sc2c1`, “inactive”; to `O=C1N=C(N2CCOCC2)CS1`, “inactive”.

Regarding `COc1ccc(CCNC(=O)C2CCCN(Cc3nc(-c4cccc(Cl)c4)oc3C)C2)cc1OC` (configuration not stated), the Potency entry is “inactive”.

Turning to `CCCC1C(c2ccccc2)C(C#N)(C#N)C2(C#N)CC1(N)NC2=O` (configuration not stated), the Potency entry is “inactive”. In the case of `CN1CCN(S(=O)(=O)c2ccc3[nH]cc(C(=O)O)c(=O)c3c2)CC1`, the Potency result was “inactive”. In the case of `CC(C)(C)c1cc(C(=O)NCc2cccnc2)ccn1`, the Potency entry is “inactive”. Still for that read-out and setting: the result for `COc1ccc(Cc2nnc(NC(=O)Cc3cccs3)s2)cc1` reads 12.6 µM (active); that for `Cc1ccnc(SCCn2c(N(C)Cc3ccccc3)nc3c2c(=O)n(C)c(=O)n3C)n1`, “inactive”; that for `N#Cc1ccccc1-n1c(N)c(C(=O)N2CCCC2)sc1=S`, “inactive”. The same measure, in the same setting: to `CCCc1cc(=O)[nH]c(SCc2ccc(C#N)cc2)n1` belongs “inactive”.

With `COc1ccc(-c2nc(CS(=O)CC(=O)NCc3cccnc3)c(C)o2)cc1OC` (configuration not stated), the Potency is 3.98 µM [single pt active] (active). Regarding `Cc1cccc2c1N(CC(=O)OC(C)C)C(=O)C2=O`, the Potency entry was “inactive”.

Regarding `CCOC(=O)N1CCN(C(=O)CSc2ccc(Cl)cc2)CC1`, the Potency entry was “inactive”. The same measure, in the same setting: the result for `Cn1cccc1C(=O)NC(=O)COC(=O)Cc1coc2ccc3ccccc3c12` reads 12.6 µM (active). Still for that read-out and setting: to `CCn1c(=O)cc(OCC(=O)NCCCN2CCN(c3cccc(Cl)c3)CC2)c2ccccc21` belongs “inactive”. The same measure, in the same setting: the result for `COc1ccc(Cc2nnc(NS(=O)(=O)Cc3ccccc3)s2)cc1` reads “inactive”; that for `CCOC(=O)Cc1csc(NC(=O)CSc2nc(C)cc(=O)[nH]2)n1`, “inactive”; that for `CCN1CCCC1CNC(=O)c1cc2c(=O)n(C)c3ccccc3c2n1C` (configuration not stated), 3.98 µM [single pt active] (active).

Take `NCC[Se][Se]CCN`: the activity change, negative = inhibition was 1.6% [at 5.75 µM].

For `CCOC(=O)Cn1c(N)c(C(=O)OC)sc1=S`, the Potency entry was “inactive”. Still for that read-out and setting: to `CC(C)(O)[C@H]1[C@H]2OC(=O)[C@@H]1[C@]1(O)C[C@H]3O[C@]34C(=O)O[C@H]2[C@]14C` belongs “inactive”. Turning to `O=C(COc1ccc2oc3c(c2c1)CCCC3)Nc1ccccn1`, the Potency entry is “inactive”. On the same count and under the same terms, to `CNC(=O)CN1C(=O)c2ccccc2S1(=O)=O` belongs 3.98 µM [single pt active] (active); to `COc1ccc(C(=O)Nc2nncs2)c(OC)c1`, 3.98 µM [single pt active] (active). Consider `O=C(Oc1ccc(-c2nc(-c3ccccn3)no2)cc1)c1ccccc1`, for which the Potency result is “inactive”.

As for `COc1cc(C2C(C(=O)Nc3ccccc3OC)=C(C)Nc3ncnn32)ccc1O` (configuration not stated), the Potency was 3.98 µM [single pt active] (active). Regarding `COc1cccc2c(=O)n(CC(=O)N3CCCCCC3)ccc12`, the Potency entry is “inactive”. Same read-out and setting: to `N#CC(=C1SC=CS1)c1nc(-c2ccccc2)cs1` belongs 15.8 µM [single pt active] (active); to `O=C(CN1C(=O)COc2ccccc21)NCCN1CCc2ccccc2C1`, “inactive”; to `CCOc1ccccc1N=C1NC(=O)CS1`, “inactive”. In the case of `O=C(NCc1ccco1)C1CCCN(S(=O)(=O)c2cnc[nH]2)C1` (configuration not stated), the Potency was 3.98 µM [single pt active] (active). Take `CCOc1ccc(S(=O)(=O)n2ccnc2)c2ccccc12`: the Potency was 3.98 µM [single pt active] (active).

For the compound `CCOc1ccccc1C(=O)NCCCn1ccnc1`, the Potency entry is “inactive”. The same measure, in the same setting: the result for `CCOC(=O)N1CCC(Nc2c(NCCCN3CCN(c4ccc(OC)cc4)CC3)c(=O)c2=O)CC1` reads “inactive”; that for `CC1(C)CC(=O)C=C(NC2CC(C)(C)NC(C)(C)C2)C1`, “inactive”; that for `Cc1nc(-c2ccc(NC(=O)c3cccs3)cc2)cs1`, “inactive”. Still for that read-out and setting: the result for `Cc1ccccc1S(=O)(=O)Cc1ccc(C(=O)NCCN2CCCCC2C)o1` (configuration not stated) reads “inactive”; that for `O=S(=O)(Nc1ccccn1)c1ccc(Oc2ccccc2)cc1`, “inactive”. Same read-out and setting: the result for `O=C(NCc1cccs1)C1CCN(S(=O)(=O)c2ccc3c(c2)OCCO3)CC1` reads “inactive”.

For `c1ccc(-c2cn3cccnc3n2)cc1`, the Potency result was “inactive”. Take `CC(C)c1nnc(NC(=O)C2CCCN2S(=O)(=O)c2ccc(Cl)cc2)s1` (configuration not stated): the Potency entry is “inactive”. Same read-out and setting: the result for `Oc1ccc(O)c2c(O)cccc12` reads 0.631 µM (active); that for `Cc1ccc(SCc2cc(=O)[nH]c(N3CCCCC3)n2)cc1`, “inactive”. Same read-out and setting: to `Cc1cc2cc(CN(Cc3cccs3)Cc3nnnn3CC3CCCO3)c(=O)[nH]c2cc1C` (configuration not stated) belongs “inactive”; to `O=C(NCCN1C(=O)C2C3C=CC(C3)C2C1=O)Nc1ccccn1` (configuration not stated), 3.98 µM [single pt active] (active).

Consider `CCOC(=O)Cc1csc(NC(=O)C(C)(C)C)n1`, for which the Potency entry was “inactive”. Take `O=C(CCCn1c(SCC(=O)c2ccc(F)cc2)nc2ccccc2c1=O)NCc1ccco1`: the Potency entry was “inactive”.
